# Reference: PubChem BioAssay
# Activity calls are given as the source filed them. Unless noted, the rule behind the calls is not given here.
# What was measured:
# [1] = resazurin metabolic signal in HepG2 cells – cell-based, resazurin fluorescence, 24 h, PK04 Diversity Set, profiling panel (AID 1172); settings: HepG2 viability, higher = more signal
# [2] = budding yeast growth changes without added modifier – OD600, strain BY4716, 24 h, basal condition, primary screen (AID 1173); settings: S. cerevisiae BY4716 growth, OD600, 24 h; higher = more signal, called active from +8 up or from −8 down
# [3] = viability profiling in MM1S myeloma cells – cell-based, resazurin fluorescence, basal, 24 h, PK04 Diversity Set, profiling panel (AID 1174); settings: higher = more signal, called active from +8 up or from −8 down;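 note: MM1S multiple myeloma cell line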
# [4] = molecular target: Dihydroorotate dehydrogenase (quinone), mitochondrial (Plasmodium falciparum (isolate 3D7)) (UniProt Q08210); test: inhibition of P. falciparum DHODH – biochemical, C-terminal His tag, absorbance 600 nm, primary screen (AID 1175); settings: PfDHODH enzyme, DCIP absorbance 600 nm; higher = more signal, called active from +8 up or from −8 down;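 note: recombinant parasite enzyme with a five histidine tag at its C terminus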
# Chain of Dihydroorotate dehydrogenase (quinone), mitochondrial (Plasmodium falciparum (isolate 3D7)) (Q08210 whole entry, looked up): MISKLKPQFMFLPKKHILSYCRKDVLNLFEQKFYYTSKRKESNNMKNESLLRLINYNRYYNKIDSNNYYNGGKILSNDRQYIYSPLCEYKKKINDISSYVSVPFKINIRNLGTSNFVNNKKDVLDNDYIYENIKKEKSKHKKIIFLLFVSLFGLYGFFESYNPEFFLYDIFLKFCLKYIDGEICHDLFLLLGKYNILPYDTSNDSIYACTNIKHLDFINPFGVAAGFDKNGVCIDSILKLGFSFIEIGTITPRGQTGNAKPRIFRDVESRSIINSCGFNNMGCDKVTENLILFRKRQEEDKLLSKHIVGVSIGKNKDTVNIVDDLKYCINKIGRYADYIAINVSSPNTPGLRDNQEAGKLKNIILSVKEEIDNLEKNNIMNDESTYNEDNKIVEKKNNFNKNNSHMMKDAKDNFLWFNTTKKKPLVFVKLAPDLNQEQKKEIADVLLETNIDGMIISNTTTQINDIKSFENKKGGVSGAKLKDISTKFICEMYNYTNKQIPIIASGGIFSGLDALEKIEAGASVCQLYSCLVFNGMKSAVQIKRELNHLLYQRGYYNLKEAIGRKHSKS
# [5] = inhibition of PAO1 biofilm formation – strain PAO1, LB-PBS medium, absorbance 600 nm, primary screen (AID 1176); settings: P. aeruginosa PAO1 growth/biofilm, A600, 12 h; higher = more signal
# [6] = growth modulation of vineyard yeast isolate – strain RM11-1a, OD600, basal, 24 h, primary screen (AID 1177);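 note: cultures grown under basal conditions with no added stressor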; settings: S. cerevisiae RM11-1a growth, OD600, 24 h; higher = more signal, called active from +8 up or from −8 down
# [7] = growth of efflux-deficient E. coli DRC39 – strain DRC39, OD650, 24 h, E. coli filamentation inducers, primary screen (AID 1178);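 note: growth measured as culture turbidity by optical density at 650 nm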; settings: E. coli DRC39 acrAB, higher = more signal, called active from +8 up or from −8 down
# [8] = growth of efflux-deficient E. coli DRC39 – strain DRC39, OD650, 48 h, E. coli filamentation inducers, primary screen (AID 1179);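 note: screen aims at cell division blockers that make cells filament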; settings: E. coli DRC39 delta-acrAB growth, higher = more signal, called active from +8 up or from −8 down
# [9] = viability profiling in RPMI8226 myeloma cells – cell-based, resazurin fluorescence, basal, 24 h, PK04 Diversity Set, profiling panel (AID 1180); settings: higher = more signal;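 note: RPMI8826 multiple myeloma cell line at 5000 cells per well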
# [10] = molecular target: E3 ubiquitin-protein ligase XIAP (Homo sapiens) (UniProt P98170); test: small molecules binding XIAP protein – biophysical, small-molecule microarray, fluorescence 635 nm, primary screen (AID 1181); settings: higher = more signal;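 note: score merges 667 nm emission and signal to noise over triplicate slides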
# Chain of E3 ubiquitin-protein ligase XIAP (Homo sapiens) (P98170 whole entry, looked up, the tested form may be a part): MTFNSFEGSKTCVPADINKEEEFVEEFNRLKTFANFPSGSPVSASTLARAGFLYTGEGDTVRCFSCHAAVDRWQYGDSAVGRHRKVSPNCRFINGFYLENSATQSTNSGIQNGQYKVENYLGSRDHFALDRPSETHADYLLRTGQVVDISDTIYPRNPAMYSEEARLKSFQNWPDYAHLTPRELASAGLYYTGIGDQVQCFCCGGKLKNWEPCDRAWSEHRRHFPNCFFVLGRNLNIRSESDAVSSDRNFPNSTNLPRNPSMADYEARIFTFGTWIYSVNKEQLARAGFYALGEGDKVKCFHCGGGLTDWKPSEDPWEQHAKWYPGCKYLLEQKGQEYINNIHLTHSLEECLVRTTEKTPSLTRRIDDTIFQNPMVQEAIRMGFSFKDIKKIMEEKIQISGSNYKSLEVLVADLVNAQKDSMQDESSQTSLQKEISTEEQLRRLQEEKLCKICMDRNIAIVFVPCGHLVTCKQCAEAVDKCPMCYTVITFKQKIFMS
# [11] = tested on: XIP peptide (Xip251-270) binding; test: XIP fragment 251-270 binding compounds – biochemical, small-molecule microarray, fluorescence 635/667 nm, 0.1 µg/mL protein, primary screen (AID 1182); settings: fluorescent protein binding, 635 nm, higher = more signal, called active from +8 up or from −8 down
# XIP peptide (Xip251-270) = test: compounds binding XIP fragment 251-270 – biochemical, small-molecule microarray, fluorescence 635/667 nm, 0.5 µg/mL protein, primary screen (AID 1183); settings: fluorescence 635 nm, higher = more signal
# [12] = blood-stage malaria parasite viability loss – strain 3D7, DAPI fluorescence, 100 nL, primary screen (AID 1184);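 note: parasites grown inside human red blood cells in medium with human serum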; settings: P. falciparum 3D7 growth, 3 d, higher = more signal
# [13] = molecular target: Homeobox protein Hox-A13 (Mus musculus) (UniProt Q62424); test: disruptors of Hoxa13 oligonucleotide interaction – biochemical, fluorescence polarization, labeled oligonucleotide, primary screen (AID 1185); settings: Hoxa13:DNA binding, 15 min, higher = more signal, called active from +8 up or from −8 down
# Chain of Homeobox protein Hox-A13 (Mus musculus) (Q62424 whole entry, looked up): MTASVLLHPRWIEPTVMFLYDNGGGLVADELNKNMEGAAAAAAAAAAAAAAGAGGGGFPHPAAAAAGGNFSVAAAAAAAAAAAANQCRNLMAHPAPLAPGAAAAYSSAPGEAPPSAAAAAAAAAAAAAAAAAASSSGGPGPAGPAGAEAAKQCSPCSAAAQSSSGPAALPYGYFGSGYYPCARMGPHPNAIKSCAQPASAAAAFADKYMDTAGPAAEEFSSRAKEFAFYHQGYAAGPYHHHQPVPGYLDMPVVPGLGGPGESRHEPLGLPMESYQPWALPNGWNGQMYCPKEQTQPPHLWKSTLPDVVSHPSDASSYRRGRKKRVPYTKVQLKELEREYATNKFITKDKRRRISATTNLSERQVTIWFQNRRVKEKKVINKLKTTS
# [14] = blockers of DNA damage checkpoint Chk1 activation – imaging, HeLa, hydroxyurea, phospho-Chk1 antibody, percent positive cells, primary screen (AID 1186); settings: hydroxyurea-induced phospho-Chk1 immunofluorescence imaging, higher = more signal
# [15] = blockers of DNA damage checkpoint Chk1 activation – imaging, HeLa, hydroxyurea, phospho-Chk1 nuclear intensity, primary screen (AID 1187); settings: hydroxyurea-induced phospho-Chk1 immunofluorescence imaging, higher = more signal
Structure (SMILES),z-score [1],z-score [2],z-score [3],composite z-score [4],z-score [5],z-score [6],z-score [7],z-score [8],z-score [9],composite z-score [10],composite z-score [11],composite z-score (XIP peptide (Xip251-270)),z-score [12],z-score [13],z-score [14],z-score [15]
COC(=O)[C@@]1(Cc2ccc(F)cc2)[C@H]2c3cc(C(=O)N(C)C)n(CCn4cc([N+](=O)[O-])nc4C)c3C[C@H]2CN1C(=O)c1ccccc1,-1.02,1.94 (inactive),-1.05 (inactive),-0.165 (inactive),0.122 (inactive),0.502 (inactive),-0.984 (inactive),-0.566 (inactive),-0.801,0.267,0.128 (inactive),0.5,0.653,-2.06 (inactive),0.581 (inactive),0.197 (inactive)
COCCOC(=O)N1C(=O)[C@@]2(c3cc(C#CC4(O)CCCCCC4)ccc31)[C@H](c1ccc(OCCO)cc1)N1[C@H](c3ccccc3)[C@H](c3ccccc3)OC(=O)[C@H]1[C@@H]2C(N)=O,-0.776,0.581 (inactive),-3.25 (inactive),-0.259 (inactive),1.84 (inactive),1.89 (inactive),-0.236 (inactive),-0.635 (inactive),-3.62,-0.142,0.539 (inactive),0.849,-2.02,-1.87 (inactive),-0.0641 (inactive),-0.215 (inactive)
COCCOC(=O)N1C(=O)[C@@]2(c3cc(C#CC4=CCCCC4)ccc31)[C@H](C(=O)N1CCN(c3ncccn3)CC1)[C@H]1C(=O)O[C@H](c3ccccc3)[C@H](c3ccccc3)N1[C@@H]2c1ccccc1OCCO,1.32,1.23 (inactive),1.02 (inactive),0.598 (inactive),4.43 (inactive),1.64 (inactive),-0.368 (inactive),-0.514 (inactive),0.318,-0.312,0.506 (inactive),0.59,-2.32,2.82 (inactive),-0.274 (inactive),-0.475 (inactive)
C=C(COC)/C(=C/C[C@@H](OC(C)=O)c1ccccc1OCCO)c1cc(C(=O)OC)ccc1OC,-0.0418,0.487 (inactive),-0.705 (inactive),-0.069 (inactive),0.543 (inactive),0.759 (inactive),0.013 (inactive),-0.199 (inactive),-0.316,-0.0279,-0.0801 (inactive),0.587,-2.76,-4.47 (inactive),-0.503 (inactive),0.169 (inactive)
COC(=O)[C@@]1(Cc2ccc(OC)cc2)[C@H]2c3cc(C(=O)N4CCCC4)n(CCc4ccc(OC)c(Br)c4)c3C[C@H]2CN1C(=O)c1ccccc1,-0.142,0.775 (inactive),-0.354 (inactive),-0.844 (inactive),0.0539 (inactive),-0.101 (inactive),-0.236 (inactive),-0.351 (inactive),0.282,0.312,-0.0245 (inactive),-0.879,-1.17,-4.39 (inactive),-0.299 (inactive),-0.0792 (inactive)
CCCCN1CC=CC23O[C@@H]4/C=C\CCC(C)OC(=O)C4[C@H]2C(=O)N(C(C)CO)[C@@H]3C1=O (stereo partly drawn),0.0172,-0.0298 (inactive),-0.289 (inactive),-0.216 (inactive),0.301 (inactive),0.549 (inactive),0.659 (inactive),0.606 (inactive),-0.175,0.0785,1.02 (inactive),-0.369,0.105,-5.78 (inactive),0.479 (inactive),0.632 (inactive)
CCCCNC(=O)c1ccc(C#C[Si](C)(C)C)c(OC(C)=O)c1,-0.0319,-1.09 (inactive),-0.757 (inactive),-1.4 (inactive),-1.44 (inactive),0.846 (inactive),1.17 (inactive),-0.925 (inactive),0.0873,-0.326,-0.0158 (inactive),-0.351,-1.27,-4.82 (inactive),0.0588 (inactive),0.103 (inactive)
CCOC(=O)C1=CC[C@@H](c2ccc(F)cc2)N(S(=O)(=O)c2ccc(C)cc2)[C@H]1c1ccc([N+](=O)[O-])cc1,1.09,1.18 (inactive),0.0003 (inactive),-0.554 (inactive),0.0362 (inactive),0.248 (inactive),0.253 (inactive),0.321 (inactive),-0.678,0.0077,0.1 (inactive),0.559,-1.8,0.532 (inactive),0.355 (inactive),0.593 (inactive)
CC[C@H](C)C(=O)O[C@H]1CC[C@]2(C)C3=C(CCC2C1(C)C)[C@]1(C)CC[C@H]([C@H](C)CCCC(C)C)[C@@]1(C)CC3 (stereo partly drawn),1.06,0.31 (inactive),0.0978 (inactive),0.454 (inactive),-0.283 (inactive),0.295 (inactive),2.06 (inactive),1.47 (inactive),1.09,-0.304,0.146 (inactive),-0.273,0.231,-1.34 (inactive),-0.719 (inactive),-0.829 (inactive)
CCOC(=O)C1=CC[C@@H](c2ccccc2)N(S(=O)(=O)C[Si](C)(C)C)[C@H]1c1ccccc1,0.128,0.945 (inactive),-0.013 (inactive),0.407 (inactive),0.257 (inactive),-0.42 (inactive),-0.618 (inactive),-1.59 (inactive),0.343,-0.125,0.127 (inactive),0.704,-1.86,-1.35 (inactive),0.587 (inactive),0.496 (inactive)
COCCOC(=O)N1C(=O)[C@@]2(c3cc(C#CCNC(N)=O)ccc31)[C@H](C(=O)NC[C@H](O)c1ccccc1)[C@H]1C(=O)O[C@H](c3ccccc3)[C@H](c3ccccc3)N1[C@@H]2c1ccc(OCCO)cc1,0.774,2 (inactive),-0.118 (inactive),1.14 (inactive),2.28 (inactive),2.87 (inactive),-0.0238 (inactive),-0.63 (inactive),0.381,0.135,0.561 (inactive),0.785,-0.188,-1.46 (inactive),-0.214 (inactive),-0.23 (inactive)
CC1(C)OC[C@@]23C=C(Br)[C@@H](C[C@H]12)[C@@]1(CO1)C3=O,-0.0972,-1.2 (inactive),0.0059 (inactive),0.253 (inactive),-0.0582 (inactive),0.617 (inactive),-0.509 (inactive),-0.457 (inactive),0.325,-0.02,-0.319 (inactive),0.0841,1.96,0.26 (inactive),-0.54 (inactive),-0.682 (inactive)
COCCOC(=O)N1C(=O)[C@@]2(c3cc(C#CCCO)ccc31)[C@H](C(=O)N1CCN(c3ncccn3)CC1)[C@H]1C(=O)O[C@H](c3ccccc3)[C@H](c3ccccc3)N1[C@@H]2c1ccc(O)cc1,-0.335,-0.142 (inactive),0.359 (inactive),-1.22 (inactive),1.85 (inactive),0.135 (inactive),0.947 (inactive),1.6 (inactive),0.818,-0.031,1.43 (inactive),0.802,-0.278,-2.3 (inactive),-0.416 (inactive),-0.772 (inactive)
O=C1O[C@@H](c2ccccc2)[C@@H](c2ccccc2)N2[C@@H](c3ccc(OCCO)cc3)[C@]3(C(=O)Nc4ccc(C#CCCO)cc43)[C@@H](C(=O)Nc3nc4ccccc4s3)[C@H]12,1.44,0.799 (inactive),1 (inactive),-0.812 (inactive),0.89 (inactive),0.25 (inactive),0.042 (inactive),-0.366 (inactive),1.51,0.0225,0.469 (inactive),0.487,-1.86,1.8 (inactive),-0.234 (inactive),-0.41 (inactive)
CO[C@H]1O[C@H](CO)[C@@H](OC(=O)Nc2ccc(C(F)(F)F)cc2)[C@H](OC(=O)Nc2ccccc2-c2ccccc2)[C@H]1OC(=O)Nc1ccccc1-c1ccccc1,-5.27,1.39 (inactive),-5.4 (inactive),-0.132 (inactive),3.43 (inactive),2.8 (inactive),-0.853 (inactive),-1.25 (inactive),-4.63,0.201,0.844 (inactive),0.701,-1.8,-3.72 (inactive),0.83 (inactive),0.784 (inactive)
O=C1c2ccccc2[C@](Cc2ccccc2I)(C(=O)O)[C@H](c2ccc(CO)cc2)N1Cc1ccccc1,-0.52,-1.72 (inactive),-0.427 (inactive),-5.63 (inactive),-0.121 (inactive),-2.09 (inactive),0.656 (inactive),1.39 (inactive),-0.831,0.147,0.947 (inactive),0.754,0.387,-4.44 (inactive),-0.422 (inactive),-0.204 (inactive)
NC(=O)N1C(=O)C2C(C1=O)C1C=C(CCCO)C2C(c2ccc(CN3CCCC3)cc2)N1Cc1cccc(OC(F)(F)F)c1 (stereo not drawn),-0.708,-0.491 (inactive),-0.504 (inactive),-4.9 (inactive),-0.66 (inactive),-0.219 (inactive),-0.385 (inactive),-0.579 (inactive),-0.884,0.101,0.106 (inactive),-0.133,-2.28,-7.26 (inactive),0.0295 (inactive),0.298 (inactive)
CCN(CC)c1ccc(N2CC=CC34O[C@@H]5C=CCOC(=O)[C@@H]5[C@H]3C(=O)N(CCO)[C@@H]4C2=O)cc1 (stereo partly drawn),0.534,-0.0592 (inactive),0.762 (inactive),-0.675 (inactive),-0.978 (inactive),0.964 (inactive),1.15 (inactive),1.36 (inactive),0.828,0.147,-0.228 (inactive),-1.29,0.738,-4.9 (inactive),-0.52 (inactive),-0.456 (inactive)
